Hits are enriched below; roughly 2.3% of the tested compounds scored in any of these assays.
H9c2 TAG inh = reduces triacylglycerol accumulation in H9c2 cells | inhibition, % at 12.5 µM | AID 651582 | 0.66% of 230,000 active | Nile Red lipid (TAG) fluorescence; cells loaded with 200 µM oleic acid;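 active means pattern-corrected inhibition of lipid staining of at least 50% with the nuclear-stain viability signal not falling by more than 50%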;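 further: 0% = DMSO wells and 100% = triacsin C control wells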
FAS TE block = inhibitors of human fatty acid synthase thioesterase domain; P49327; recombinant FAS-TE, OMFH fluorogenic substrate, fluorescence endpoint; inhibition, % at 15 µM; 0.67% of 360,000 active;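 active means compounds whose normalised, plate-corrected inhibition of enzyme fluorescence in the single-dose primary screen is 50% or more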;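 further: 0% = DMSO with enzyme and 100% = substrate without enzyme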
Target sequence (P49327 whole entry, looked up, the tested form may be a part): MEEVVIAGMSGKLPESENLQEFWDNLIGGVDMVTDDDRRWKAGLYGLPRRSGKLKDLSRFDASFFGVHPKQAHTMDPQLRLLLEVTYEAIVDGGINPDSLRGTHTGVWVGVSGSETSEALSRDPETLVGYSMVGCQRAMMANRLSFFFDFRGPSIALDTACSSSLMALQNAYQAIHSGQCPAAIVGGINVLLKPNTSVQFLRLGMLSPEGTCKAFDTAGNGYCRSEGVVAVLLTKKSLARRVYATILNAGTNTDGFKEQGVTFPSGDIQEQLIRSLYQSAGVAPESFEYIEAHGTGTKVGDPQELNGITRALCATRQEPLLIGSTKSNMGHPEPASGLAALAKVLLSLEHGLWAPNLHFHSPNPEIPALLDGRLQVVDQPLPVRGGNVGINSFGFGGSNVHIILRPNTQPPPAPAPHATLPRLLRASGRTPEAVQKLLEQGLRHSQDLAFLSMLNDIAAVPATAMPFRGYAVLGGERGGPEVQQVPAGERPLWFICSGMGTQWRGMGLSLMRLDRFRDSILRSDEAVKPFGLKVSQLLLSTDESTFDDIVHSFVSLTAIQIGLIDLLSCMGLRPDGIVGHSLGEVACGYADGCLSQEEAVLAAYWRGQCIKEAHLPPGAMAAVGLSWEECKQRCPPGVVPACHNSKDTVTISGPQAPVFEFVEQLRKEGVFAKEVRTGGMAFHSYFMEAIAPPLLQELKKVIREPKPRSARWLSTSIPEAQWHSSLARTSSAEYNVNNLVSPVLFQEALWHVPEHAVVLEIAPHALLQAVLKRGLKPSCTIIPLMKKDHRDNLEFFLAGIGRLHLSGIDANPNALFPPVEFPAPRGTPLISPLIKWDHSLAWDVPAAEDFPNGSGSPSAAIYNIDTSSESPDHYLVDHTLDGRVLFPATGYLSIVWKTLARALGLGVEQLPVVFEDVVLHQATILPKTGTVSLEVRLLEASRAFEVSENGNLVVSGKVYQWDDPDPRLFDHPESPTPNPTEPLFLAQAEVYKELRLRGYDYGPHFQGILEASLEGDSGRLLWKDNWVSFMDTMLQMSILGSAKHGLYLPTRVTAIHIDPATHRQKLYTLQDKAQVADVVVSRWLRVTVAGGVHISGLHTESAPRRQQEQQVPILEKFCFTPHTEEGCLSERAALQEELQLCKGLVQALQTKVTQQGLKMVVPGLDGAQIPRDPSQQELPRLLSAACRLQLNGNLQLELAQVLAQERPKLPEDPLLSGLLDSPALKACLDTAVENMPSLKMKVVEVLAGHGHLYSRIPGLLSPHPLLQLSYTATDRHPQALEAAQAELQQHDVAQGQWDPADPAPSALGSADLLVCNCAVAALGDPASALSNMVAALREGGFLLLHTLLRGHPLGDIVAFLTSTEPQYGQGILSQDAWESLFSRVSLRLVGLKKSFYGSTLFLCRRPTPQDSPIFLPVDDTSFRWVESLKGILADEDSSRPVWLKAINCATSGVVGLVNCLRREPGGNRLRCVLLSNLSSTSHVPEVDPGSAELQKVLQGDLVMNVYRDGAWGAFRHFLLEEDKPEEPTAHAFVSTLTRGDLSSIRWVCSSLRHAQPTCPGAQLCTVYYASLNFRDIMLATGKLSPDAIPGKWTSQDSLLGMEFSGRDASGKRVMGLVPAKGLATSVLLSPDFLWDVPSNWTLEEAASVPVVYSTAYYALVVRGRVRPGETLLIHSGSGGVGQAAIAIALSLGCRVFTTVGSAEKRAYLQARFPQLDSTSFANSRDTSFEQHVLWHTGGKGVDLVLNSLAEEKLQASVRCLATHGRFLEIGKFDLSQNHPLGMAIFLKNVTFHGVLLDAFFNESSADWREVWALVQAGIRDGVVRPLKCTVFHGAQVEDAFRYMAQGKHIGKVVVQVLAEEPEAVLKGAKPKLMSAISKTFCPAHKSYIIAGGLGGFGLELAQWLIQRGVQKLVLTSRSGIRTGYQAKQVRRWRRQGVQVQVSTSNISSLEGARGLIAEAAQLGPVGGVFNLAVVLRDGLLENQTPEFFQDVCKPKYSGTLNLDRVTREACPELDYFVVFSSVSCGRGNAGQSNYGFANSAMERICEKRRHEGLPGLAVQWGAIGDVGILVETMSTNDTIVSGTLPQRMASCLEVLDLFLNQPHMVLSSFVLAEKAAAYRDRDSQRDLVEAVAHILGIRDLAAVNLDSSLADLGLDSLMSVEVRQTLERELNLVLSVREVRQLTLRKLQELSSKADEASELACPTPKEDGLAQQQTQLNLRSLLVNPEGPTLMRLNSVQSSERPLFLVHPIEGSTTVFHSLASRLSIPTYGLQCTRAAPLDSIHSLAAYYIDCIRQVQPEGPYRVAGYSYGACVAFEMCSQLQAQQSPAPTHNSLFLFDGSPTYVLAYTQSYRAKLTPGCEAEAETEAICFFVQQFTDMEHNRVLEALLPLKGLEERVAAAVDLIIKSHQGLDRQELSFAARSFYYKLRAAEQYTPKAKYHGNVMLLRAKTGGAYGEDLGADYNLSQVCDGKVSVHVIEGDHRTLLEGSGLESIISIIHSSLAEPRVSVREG
H9c2 protect = modulators protecting cardiomyocytes from myocardial damage; protection from H2O2 cell death, % at 20 µM; 0.63% of 360,000 active; H9c2 cardiomyocytes, H2O2 injury protection, ATPLite, 2 h;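 active means compounds giving at least 50% protection of heart cells from peroxide-induced death in the single-dose screen, raw or plate-pattern-corrected value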;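 further: 0% = DMSO wells with peroxide and 100% = DMSO wells without peroxide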
beta cell repl = inducers of beta-cell replication in MIN6 cells | AID 2380 | MIN6 cells proliferation, ATPlite luminescence, 48 h; cells starved in 0.2% serum; 100% = growth in 10% serum | 0.29% of 330,000 active | proliferation, % at 10 µM;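 active means compounds whose signal lies at least 3.5 SD above the mean of all wells on their plate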;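 further: 0% = DMSO-treated cells in low-serum medium and 100% = 10% serum control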
aDG glyco up = alpha-DG glycosylation activation; AID 624168; activation, % at 10 µM; 0.22% of 360,000 active; Pro5-aDG cells, alpha-DG glycosylation AlphaScreen (IIH6); 0% Pro5, 100% B10-LARGE cell signal;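 active means activation of at least 8% versus controls, or a plate z-score of at least 8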;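 further: Pro5 are CHO cells carrying HIG-tagged alpha-DG that lacks glycosylation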
m-calpain inh = inhibitors of pig calpain II; purified calpain II, fluorogenic peptide substrate, 30 min; inhibition, % at 16 µM; 0.37% of 220,000 active; AID 1236;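 active means inhibition above about 50%, limit read from the data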
Starred values were filed as active, the others as inactive; . = no result shown.

SMILES | H9c2 TAG inh | FAS TE block | H9c2 protect | beta cell repl | aDG glyco up | m-calpain inh
O=C1OCc2cc(NC(=O)C3CCCCC3)ccc21 | . | -2 | 7 | -2 | 0 | 52*
Cc1cc(C(=O)O)ccc1-n1c(C)cc(/C=C(/C#N)C(=O)Nc2ccccc2)c1C | . | -10 | -2 | -4 | 0 | 59*
NNC(=O)c1ccc(CSc2cccc3cccnc23)cc1 | -6 | 0 | -6 | 0 | 0 | -271
Cc1ccc(S(=O)(=O)N2CCCCC2)cc1NC(=O)COC(=O)C1(C)CC1(Cl)Cl (centres undefined) | 7 | 10 | 6 | 0 | 0 | .
O=C(Cn1nc(-c2ccc3c(c2)OCCO3)ccc1=O)Nc1cccc(NC(=O)c2ccccn2)c1 | . | . | . | 2 | . | 62*
O=C(/C=C/c1ccccc1Cl)c1ccccc(=O)c1O | . | -2 | 70* | . | 0 | -17
O=C(CCCC(=O)N1CCc2ccccc21)N1CCc2ccccc21 | -2 | -9 | 0 | . | 0 | .
O=C(CCCCn1c(=O)c2ccccc2n(CC(=O)Nc2ccc(F)cc2)c1=O)NCc1ccco1 | -9 | 7 | 10 | -2 | 0 | 64*
COc1ccc(C(=O)Nc2ccc(S(=O)(=O)NC(C)(C)C)cc2)cc1[N+](=O)[O-] | 18 | 5 | -9 | 2 | 0 | 54*
COc1ccccc1-c1cc2nc(-c3ccccc3)cc(N3CCN(C(=O)c4ccco4)CC3)n2n1 | -8 | 34 | 55* | . | 1 | .
CC(C)(C)OC(=O)C[C@H]1C/C=C\C[C@H](CC(=O)N[C@H](CO)Cc2ccccc2)C(=O)N[C@H](Cc2ccccc2)COC1=O | -1 | 2 | 58* | -1 | 0 | .
COc1ccc(NS(=O)(=O)c2cc(NC(=O)Cc3n[nH]c(=O)c4ccccc34)ccc2OC)cc1 | -33 | -5 | 70* | . | 0 | .
CCN(CC)CCNC(=O)CCc1nn(C)c(=O)c2ccccc12 | 0 | -4 | 14 | 4 | 0 | -5
COc1cc(/C=C(\C#N)C(=O)Nc2ccccc2)ccc1OCCN1CCOCC1 | 11 | -6 | 54* | -5 | 0 | .
CS(=O)(=O)N1CCN(c2ccccc2NC(=O)c2ccc([N+](=O)[O-])o2)CC1 | 28 | 21 | 35 | -5 | 0 | 0
O=C(/C=C1\OCc2ccccc21)c1ccccc1 | . | . | . | . | 0 | .
COc1ccc(N(C(=O)c2cccnc2)S(=O)(=O)c2cccs2)cc1 | -15 | -6 | 54* | -1 | 0 | -13
Cc1nnsc1C(=O)N/N=C/c1ccc(OC(F)(F)F)cc1 | -9 | 1 | -9 | -3 | 0 | 5
Cc1nc(CCNC(=O)Cc2ccc(F)cc2)cs1 | -5 | -9 | 5 | 1 | 0 | -4
CCN(CC)C(=O)CSc1nc2ccccc2c(=O)[nH]1 | -12 | -8 | 65* | -5 | 0 | -38
COc1ccc(NC(=O)Cc2cccc3ccccc23)cc1 | -7 | 3 | -1 | 0 | 0 | .
C(=C\c1ccco1)/C1=NN(c2ccccc2)C(c2ccco2)C1 (centres undefined) | 3 | 26 | -8 | -7 | 7.2* | -89
CNc1nc(NN)nc(Nc2ccccc2)n1 | -4 | -4 | 4 | -2 | 0 | .
COc1ccc([N+](=O)[O-])cc1NC(=O)C(C)Sc1ccc(C)cc1 (centres undefined) | . | 48 | -13 | 0 | 0 | 21
COc1ccc(N=Cc2sc(O)c3ccccc23)cc1 | -29 | -38 | 51* | -2 | 0 | 1
SMILES | H9c2 TAG inh | FAS TE block | H9c2 protect | beta cell repl | aDG glyco up | m-calpain inh
C/C(=N\NC(=O)CCCNc1ccc(C)cc1)c1ccccn1 | 6 | -12 | 58* | -4 | 0 | 24
O=C(N/N=C/c1ccc(Cl)cc1Cl)c1cccc(N2CCCC2=O)c1 | . | -1 | 0 | -5 | 0 | .
O=C(COC(=O)CNS(=O)(=O)c1ccc(Br)cc1Cl)Nc1ccc(N2CCOCC2)cc1 | -2 | -6 | -10 | -1 | 0 | .
CCC(C)Oc1cc(-c2ccnc(Nc3cccc(Cl)c3)n2)ccn1 (centres undefined) | -10 | 18 | -16 | -7 | 0 | -17
COc1ccc(-n2nc(C(=O)NCC(=O)Nc3cc(OC)c(OC)c(OC)c3)c3ccccc3c2=O)cc1Cl | . | 2 | 58* | 1 | 0 | .
Cc1c(C(=O)NCc2cccnc2)sc2nc(-c3ccc(F)cc3)cn12 | -5 | -5 | -12 | -1 | 2 | 78*
Cc1ccc(OCC(=O)OC(C)C(=O)NC2CCCCC2C)cc1C (centres undefined) | 27 | -3 | -2 | 0 | 0 | .
CCCn1nc(C(=O)Nc2cc(OCC)c(N3CCOCC3)cc2OCC)c2ccccc2c1=O | 38 | 20 | 56* | . | -1 | .
COc1ccc(OC)c(/C=N/Nc2nncn2/N=C/c2cc(OC)ccc2OC)c1 | . | 3 | 81* | 0 | 0 | -37
COc1ccc(NC(=O)C2Cc3c(-c4ccc(NC(C)=O)cc4)ccnc3O2)cn1 (centres undefined) | 26 | -11 | 16 | . | 0 | .
COc1cc2cc(CCO)oc(=O)c2cc1OC | 12 | -7 | 23 | -1 | 0 | .
O=NNc1nc2ccccc2n1Cc1ccccc1 | 31 | -1 | 72* | -2 | 0 | .
CCOC(=O)[C@H]1[C@H]2COc3ccc(Br)cc3[C@@H]2N2C(=O)c3cc(OC)c(OC)cc3NC(=O)[C@@]12C | 22 | 7 | 50* | -4 | 0 | .
COc1ccc(-c2cc(-c3nnc(COC(=O)C4CC4)o3)c3ccccc3n2)cc1OC | . | 10 | 80* | -1 | 0 | -86
Cc1ccc2c(c1)NC(=O)C(CC(=O)NCCCN1CCCCC1)O2 (centres undefined) | . | -2 | 4 | -1 | 0 | -26
COc1cc(C2c3c(oc4ccccc4c3=O)C(=O)N2c2ccc(C)cn2)ccc1O (centres undefined) | 7 | -3 | 63* | 1 | 0 | -15
O=C(O)CSc1c2c(nc3cc(C(=O)Nc4cccc(C(F)(F)F)c4)ccc13)CCC2 | . | 11 | 3 | 0 | 0 | .
CSc1ccc(S(=O)(=O)NCC(=O)OCC(=O)NCc2cccs2)cc1[N+](=O)[O-] | 2 | -5 | -5 | -5 | 1 | .
CC(=O)NC(c1cc(Cl)c2cccnc2c1O)C(C)C (centres undefined) | 65* | 3 | 30 | -7 | 0 | .
COc1ccc(/C=N/NC(=O)c2nc(-c3ccccc3)n(-c3ccccc3)n2)c(O)c1 | -24 | 31 | 61* | 0 | 3 | -15
COc1ccc(CN2C[C@H]3CON(C)[C@H]3C[C@H]2c2ccc(-c3ccccc3)cc2)cc1 | . | 30 | 0 | . | 0 | .
CC1(C(=O)Nc2ccc3c(c2)OCCO3)CN(S(C)(=O)=O)CC(=O)N1CCc1ccccc1 (centres undefined) | . | . | . | . | 0 | .
C[C@H](NC(=O)c1nc[nH]c1C(=O)OCc1ccccc1)c1ccccc1 | -1 | -5 | 0 | 4 | 0 | .
COc1ccc(/C=C(/NC(=O)c2cccc([N+](=O)[O-])c2)C(=O)O)cc1OC | 5 | -7 | 3 | -3 | 0 | 2
O=C1NN(c2ccccc2)C(=O)/C1=C/c1ccc(Sc2ccc(Cl)cc2)o1 | 4 | -1 | -15 | -6 | 2.6* | -43

Source: PubChem BioAssay
